Compound activity: PubChem, several laboratories
An excerpt weighted towards active compounds, which were near 4.2% of everything screened.
PrPC surface inh – inhibitors of human cell surface prion protein PrPC, primary screen, cell-based, TR-FRET; Major prion protein (Homo sapiens), P04156; TR-FRET read-out; inhibition, % at 13.8 µM; 370,000 tested, 0.43% active; AID 720596, 2013; in the data active = inhibition above about 24%
RecA intein inh – Mtb RecA intein splicing inhibitors, primary screen, biochemical, fluorescence, HTS. inhibition, % (test concentration not listed). 290,000 tested, 0.75% active. cell-free RecA intein splicing. Protein RecA (Mycobacterium tuberculosis (strain ATCC 25618 / H37Rv)), P9WHJ3; in the data active = inhibition above about 30%
GDH-TPI inh – GDH-TPI coupling enzyme inhibitors, primary screen, artefact control for M. tuberculosis FBA inhibitor project, biochemical, absorbance, full deck | GDH-TPI coupled enzyme counterscreen, NADH absorbance | inhibition, % at 4.8 µM | 360,000 tested, 1.2% active | AID 588335, 2011; in the data active = inhibition above about 30%
FBA Mtb inh – Mtb FBA enzyme inhibitors, primary screen, biochemical, fluorescence, strain H37Rv | Fructose-bisphosphate aldolase (Mycobacterium tuberculosis (strain ATCC 25618 / H37Rv)), … | purified M. tuberculosis FBA, fluorescence read-out | inhibition, % at 1 µM | 360,000 tested, 2.3% active; in the data active = inhibition above about 27%
Target sequence (P9WQA3 whole entry, looked up): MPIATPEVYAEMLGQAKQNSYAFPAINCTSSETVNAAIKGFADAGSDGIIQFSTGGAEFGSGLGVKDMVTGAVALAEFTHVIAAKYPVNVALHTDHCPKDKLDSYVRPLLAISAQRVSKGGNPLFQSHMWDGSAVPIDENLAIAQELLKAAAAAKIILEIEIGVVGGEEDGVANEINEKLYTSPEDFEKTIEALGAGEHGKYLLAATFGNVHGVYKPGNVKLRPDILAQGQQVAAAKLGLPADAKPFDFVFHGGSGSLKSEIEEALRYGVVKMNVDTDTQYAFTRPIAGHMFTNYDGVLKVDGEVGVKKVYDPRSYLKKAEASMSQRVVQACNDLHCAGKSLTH
BJeLR lethal – MLPCN primary cell-based screen for lethality selective to Ras in HRASV12 cells; BJeLR (HRASV12) viability, CellTiter-Glo ATP luminescence, 48 h; 300,000 tested, 0.17% active; inhibition, % (no concentration beside the values); in the data active = inhibition above about 50%
Hits are given with their value; 0 = inactive; - = no result shown; + = active, no number.

SMILES	PrPC surface inh	RecA intein inh	GDH-TPI inh	FBA Mtb inh	BJeLR lethal
C=CCN(CC#Cc1ccc(OC)cc1)CC=C	0	-	-	-	-
COc1cc2c(cc1OC)-c1cc(N3CCc4ccccc43)nc(=O)n1CC2	0	0	43	0	0
O=C(N[C@H](Cc1ccccc1)C(=O)NCc1ccccn1)[C@H]1O[C@@H](n2ccc(=O)[nH]c2=O)[C@H](O)[C@@H]1O	0	-	-	-	-
O=C(Nc1ccc(Br)cc1)O[C@@H]1CC[C@@]23CCCN2C(=O)CCC[C@H]3C1	0	-	-	-	-
Cc1ccc(S(=O)(=O)N(C)[C@H]2C[C@H]3c4cc(-c5ccccc5C)ccc4CCN3C[C@H]2[C@H](C)O)cc1	0	-	-	-	-
CC(=O)NCC1COc2ccccc2O1 (centres undefined)	0	0	0	0	0
COc1ccc(C=C2NC(=O)NC2=O)cc1O	0	-	43	0	-
O=c1[nH]c2ccc(Cl)cc2c(O)c1-c1ccccc1	0	0	0	34	0
COc1c2c(cc3oc(=O)c4c5ccc(O)cc5oc4c13)OC(C)(C)CC2	0	0	0	0	0
CC(C)(C)n1nnnc1C(c1ccc(F)cc1)N(Cc1ccc(F)cc1)Cc1ccco1 (centres undefined)	0	0	0	0	0
CCOC(=O)C1CCCCN1C(=O)[C@@H]1CC=C[C@@H]2CCN(c3ccccc3)C(=O)[C@@H]21 (some centres undefined)	0	-	-	-	-
CC(C)CN1C(=O)[C@]2(CC(=O)N(C)C2c2ccccc2)c2cc(-n3cc(CCc4ccccc4)nn3)ccc21 (some centres undefined)	0	-	-	-	-
COc1cc(/C=C/C(=O)Nc2ccc(S(=O)(=O)Nc3onc(C)c3C)cc2)cc(OC)c1OC	0	-	39	0	-
OCC[n+]1c2ccccc2nc2ccc(N3CCOCC3)cc21	0	31	0	0	0
COCCNc1oc(-c2ccc(Cl)cc2)nc1C#N	0	0	37	+	0
COc1ccc(/C=N/NC(=S)Nc2cccc(C(=O)O)c2)cc1OC	0	0	50	0	0
COc1ccc(-n2c(COc3ccc(Cl)cc3)nnc2SCC(=O)c2ccc(-c3ccccc3)cc2)cc1	0	-	-	-	-
COc1ccc(/C=C(\NC(=O)c2cccs2)C(=O)Nc2ccc(C)cc2)cc1OC	0	0	52	0	0
CCc1cc(=O)oc2c(C)c(OCC(=O)NCc3ccccn3)ccc12	0	0	0	0	0
O=S(=O)(N[C@@H]1CCCC[C@H]1N1CCOCC1)c1ccc(Cl)cc1	0	-	-	-	-
CCOC(=O)C1CCN(S(=O)(=O)c2c(Cl)ccc3nonc23)CC1	0	41	0	0	60
CCn1c(SCC(=O)NN=Cc2c(C)nn(-c3ccccc3)c2C)nnc1-c1ccc(OC)c(OC)c1	0	-	-	-	-
O=C1c2oc3ccc(Cl)cc3c(=O)c2C(c2ccco2)N1CCN1CCOCC1 (centres undefined)	0	0	0	0	0
Nc1c(C(=O)Nc2ccc3c(c2)OCCO3)nnn1Cc1ccc(Cl)cc1	0	0	0	0	0
CCCCC(CC)Cn1c2nc3ccccc3nc2c2c(=N)oc(C)nc21 (centres undefined)	-	0	-	-	0
SMILES	PrPC surface inh	RecA intein inh	GDH-TPI inh	FBA Mtb inh	BJeLR lethal
CCC(C)NS(=O)(=O)c1ccc2[nH]c(=O)oc2c1 (centres undefined)	0	-	-	-	-
C/C(=N\Nc1ccc(S(N)(=O)=O)cc1[N+](=O)[O-])c1ccco1	0	0	41	0	0
Cc1ccc(C2C3=C(CC(C)(C)CC3=O)N(CCN3CCOCC3)C3=C2C(=O)CC(C)(C)C3)cc1	0	0	0	29	0
Cc1ccc(C2CC(c3cccs3)=NN2C(=O)CSC2=NCCS2)cc1 (centres undefined)	0	57	0	0	0
Cc1ccc(-c2cc(-c3ccc(C)cc3)[n+](-c3ccccc3)c(-c3ccc(C)cc3)c2)cc1	-	0	0	0	68
CCCCNC(=O)O[C@H]1CC[C@@]23CCCN2C(=O)CCC[C@H]3[C@H]1C	0	-	-	-	-
O=C(CSc1nc2ncccc2[nH]1)N1CCOCC1	0	-	-	-	-
O=C(Nc1ccccc1C(F)(F)F)OC1CCC12CCC(c1ccccc1)CC2 (centres undefined)	0	-	-	-	-
CC(C)c1ccc(/C=C2\SC(=O)N(CC(=O)NCCCn3ccnc3)C2=O)cc1	0	0	47	0	0
Cc1ccc(CNC(=O)[C@@H](Cc2ccccc2)NC(=O)[C@H]2O[C@@H](n3ccc(N)nc3=O)[C@H](O)[C@@H]2O)o1	0	-	-	-	-
CCCCN(CC)CCCNC(=O)c1cc2c(-c3ccc(OC)c(OC)c3)nn(C)c2s1	0	0	0	0	0
COc1ccc2c(C)nc(Nc3nc(-c4ccccc4)cc(=O)[nH]3)nc2c1	0	0	0	0	58
